Data published in PubChem BioAssay.
Values without a mark were called inactive. Calls of active or inactive are those of the source. Rule as the data show it, unless noted: active = inhibition above about 44%; inactive = the rest.

Key:
[1] = StAR promoter reporter inhibitors, counter-screen for LRH-1 inverse agonist project, cell-based, luminescence, high throughput (AID 651611; in the data active = inhibition above about 28%); conditions: StAR promoter luciferase reporter counterscreen, at 3.6 µM, active compounds read high
[2] = target: Nuclear receptor subfamily 5 group A member 2 (Homo sapiens) (UniProt O00482); assay: LRH-1 (NR5A2) inverse agonists, retest, confirmation, cell-based, luminescence (AID 651613; in the data active = inhibition above about 42%;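 also: HEK293T cells co-transfected with LRH-1 and StAR promoter luciferase reporter; 0% = vehicle wells and 100% = parental cells lacking receptor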); conditions: cell-based LRH-1 luciferase reporter, inverse agonism; at 3.6 µM; active compounds read high
[3] = target: Steroidogenic factor 1 (Homo sapiens) (UniProt Q13285); assay: SF1 (NR5A1) inverse agonists, counter-screen for LRH-1 inverse agonist project, cell-based, luminescence, high throughput (AID 651614); conditions: cell-based SF1 luciferase reporter, at 3.6 µM, active compounds read high;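 also: cells cotransfected with StAR promoter reporter and SF1 expression vector; 0% = vehicle on cells with receptor and 100% = vehicle on cells lacking receptor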
[4] = VP16 transactivation reporter inhibitors, counter-screen for LRH-1 inverse agonist project, cell-based, luminescence, high throughput (AID 651615; in the data active = inhibition above about 33%); conditions: Gal4-VP16 luciferase reporter cells, at 3.6 µM, active compounds read high

Steroidogenic factor 1 (Homo sapiens), sequence (Q13285 whole entry, looked up, the tested form may be a part): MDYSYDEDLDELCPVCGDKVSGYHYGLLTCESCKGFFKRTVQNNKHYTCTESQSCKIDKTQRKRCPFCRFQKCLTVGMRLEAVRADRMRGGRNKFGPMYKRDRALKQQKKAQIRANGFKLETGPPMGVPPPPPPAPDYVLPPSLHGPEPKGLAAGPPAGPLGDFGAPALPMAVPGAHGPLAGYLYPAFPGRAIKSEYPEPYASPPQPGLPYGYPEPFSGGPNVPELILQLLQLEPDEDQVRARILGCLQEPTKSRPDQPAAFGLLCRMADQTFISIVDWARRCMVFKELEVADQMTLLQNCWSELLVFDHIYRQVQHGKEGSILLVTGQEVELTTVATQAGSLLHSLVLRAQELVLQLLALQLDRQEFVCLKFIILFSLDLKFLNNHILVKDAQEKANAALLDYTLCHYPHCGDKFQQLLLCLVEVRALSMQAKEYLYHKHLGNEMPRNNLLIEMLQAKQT
Nuclear receptor subfamily 5 group A member 2 (Homo sapiens), sequence (O00482 whole entry, looked up): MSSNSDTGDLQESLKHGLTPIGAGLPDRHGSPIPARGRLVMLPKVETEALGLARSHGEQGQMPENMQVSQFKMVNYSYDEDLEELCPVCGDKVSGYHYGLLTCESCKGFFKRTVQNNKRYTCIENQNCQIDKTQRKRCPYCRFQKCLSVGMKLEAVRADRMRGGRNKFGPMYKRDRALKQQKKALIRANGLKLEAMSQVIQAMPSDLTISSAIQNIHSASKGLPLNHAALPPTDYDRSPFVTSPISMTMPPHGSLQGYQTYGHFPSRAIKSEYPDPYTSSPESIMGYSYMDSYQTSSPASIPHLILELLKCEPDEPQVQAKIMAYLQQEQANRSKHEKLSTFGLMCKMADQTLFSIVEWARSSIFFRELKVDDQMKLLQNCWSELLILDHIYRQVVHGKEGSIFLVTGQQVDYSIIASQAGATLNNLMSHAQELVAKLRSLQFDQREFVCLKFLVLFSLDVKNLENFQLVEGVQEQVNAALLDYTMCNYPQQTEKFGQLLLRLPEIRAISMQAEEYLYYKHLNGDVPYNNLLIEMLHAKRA

With `O=C(CSc1nnc(Cc2cccs2)n1Cc1ccco1)Nc1ccc(Cl)cc1Cl` the inhibition [1] was 9.49%, the inhibition [2] was 51.8% (active) and the inhibition [3] was 47.5% (active). For the same compound, the inhibition [4] was 19.1%.

In the case of `COc1ccc(N2CCN(C(=O)c3ccc(CNS(=O)(=O)c4cccc(OC)c4)cc3)CC2)cc1`, the inhibition [1] is reported as 9.25%, the inhibition [2] is reported as 27.8% and the inhibition [3] is reported as 29.5%. It also gave an inhibition [4] of 6.88%.

For `Cc1ccc(-n2nnnc2-c2ccccc2Br)cc1`, the inhibition [1] was 7.41%, the inhibition [2] was 57.2% (active) and the inhibition [3] was 52% (active). The inhibition [4] was 4.92%.

For `Nn1c(SCC(=O)Nc2c(F)cc(F)cc2Br)nnc1C1CCCCC1`, the inhibition [1] was 6.71%, the inhibition [2] was 38.9% and the inhibition [3] was 27.5%. The inhibition [4] was -6%.

With `CCOc1ccc(CCNC(=O)COC(=O)c2cccnc2OCC)cc1OCC` the inhibition [1] was 2.1%, the inhibition [2] was 53.3% (active) and the inhibition [3] was 48.7% (active). It also gave an inhibition [4] of 0.35%.

In the case of `CN1CC(=O)N(CC(=O)Nc2ccc(N3CCOCC3)cc2)C1=O`, the inhibition [1] is reported as 18.7%, the inhibition [2] is reported as 63.9% (active) and the inhibition [3] is reported as 65.2% (active). For the same compound, the inhibition [4] was -10.9%.

For `Cc1c(NC(=O)c2cc(-c3cccs3)nc3ccccc23)c(=O)n(-c2ccccc2)n1C`, the inhibition [1] was 47% (active), the inhibition [2] was 33.5% and the inhibition [3] was 18%. For the same compound, the inhibition [4] was 2.7%.

With `Cc1ccc(CNC(=O)c2ccc([N+](=O)[O-])o2)cc1` the inhibition [1] was 16.4%, the inhibition [2] was 57% (active) and the inhibition [3] was 60.8% (active). The inhibition [4] was -5.02%.

For `COc1ccccc1NC(=O)CN1CCN(CC(=O)Nc2ccc3c(c2)OCO3)CC1`, the inhibition [1] was 7.22%, the inhibition [2] was 54.4% (active) and the inhibition [3] was 50.7% (active). It also gave an inhibition [4] of 0.21%.
